The record followed here is PubChem BioAssay (EPA / NIEHS).

Activity calls are given as the source filed them. Rule for the calls: active = hit-call score of the fitted dose curve at least 0.9, where 1 is the maximum; inactive = score below 0.9.

Read-out in this assay: Intercellular Adhesion Molecule 1 (ICAM1), ICAM1 (gene 3383)
Briefly: BSK_3C_ICAM1: BioMAP Diversity Plus: 3C Assay for Intercellular Adhesion Molecule 1 (ICAM1) Biomarker Activity (AID 2283003). To be noted: primary human endothelial cells (HUVEC); actives raise or lower the signal. The procedure: BSK_3C is a cell-based, multiplexed-readout assay that uses umbilical vein endothelium, a human vascular primary cell, with measurements taken at 24 hours after chemical dosing in a 96-well plate.BSK_3C_ICAM1 is an assay component measured in the BSK_3C assay. It measures ICAM-1 antibody related to regulation of gene expression using ELISA technology.Data from the assay component BSK_3C_ICAM1 was analyzed into 1 assay endpoint. This assay endpoint, BSK_3C_ICAM1, was analyzed with bidirectional fitting relative to DMSO as the negative control and baseline of activity. Using a type of binding reporter, gain or loss-of-signal activity can be used to understand changes in the signaling as they relate to the gene ICAM1. Furthermore, this assay endpoint can be referred to as a primary readout, because this assay has produced multiple assay endpoints where this one serves a signaling function. To generalize the intended target to other relatable targets, this assay endpoint is annotated to the cell adhesion molecules intended target family, where the subfamily is Immunoglobulin CAM.
The levels of cell surface (or secreted, indicated by the prefix "s") biomarker endpoints were measured by ELISA. Overt cytotoxicity to cells in confluent adherent cultures (all systems other than the BT system) was assessed by measuring total protein levels using sulforhodamine B (SRB) staining in parallel cultures at the time of biomarker measurements, indicated as SRB endpoints. For proliferation assays for adherent cell types, individual cell types are cultured at sub-confluence and relative cell numbers quantified by SRB staining at time points optimized for each system (48 h: 3C and CASM3C systems; 72 h: BT and HDF3CGF systems; 96 h: SAg system). SRB was performed by staining cells with 0.1% SRB after fixation with 10% TCA and reading wells at 560 nm.Viability and proliferation of PBMC (T cells) was quantified by Alamar Blue reduction for the SAg and BT systems. For PBMC viability (referred to as PBMC Cytotoxicity within the assay endpoint names), cells were plated (75,000/well in a 96-well plate) and then chemical samples added for 1 h before addition of activators, SEB and TSST-1 (20 ng/mL final concentration each). Cells were incubated for 90 h. Then, Alamar Blue (20 uL/well) (Invitrogen, Cat DAL1100) was added for 6 h, and the plates were read with a fluorescence microplate reader at 546/580 nm (excitation/emission). For PBMC proliferation, cells were plated and activated as above but incubated for only 16 h prior to addition of Alamar Blue. Plates were read after 6 h.
On to `CC(C)CCO`, for which the result was inactive.
Turning to `CC(C)=CCC/C(C)=C\CO`, the outcome was inactive.
Still for that read-out and setting: the result for `O=P(OC(CCl)CCl)(OC(CCl)CCl)OC(CCl)CCl` reads “inactive”; that for `CCCCCCCCCCCCCCCO`, “inactive”.
On the same count and under the same terms, the result for `Oc1ccc2c(c1)-c1ccccc1C2` reads “inactive”.
For `CCN(C(=O)c1cc(C)cc(OC[C@H](C)Nc2ccncc2)c1)C(C)C`, the result was inactive.
On the same count and under the same terms, the result for `CC(C)(O)c1coc(S(=O)(=O)NC(=O)Nc2c3c(cc4c2CCC4)CCC3)c1` reads “inactive”; that for `COCCOc1cc2cc(C(=O)NC3CCN(C(C)C)CC3)n(CC(=O)Nc3ccc(Cl)cn3)c2cn1`, “inactive”.
`O=C(CCCCCCCCc1cccnc1)N1CCC(C=C(c2ccccc2)c2ccccc2)CC1`: the AC50 (in general, the concentration giving half of the maximal activity seen) is 15.4 µM (active).
As for `CC1=CC(=O)CC(C)(C)C1`, the result was inactive.
Still for that read-out and setting: the result for `Cn1c(=O)c2c(ncn2C)n(C)c1=O` reads “inactive”; that for `CC(C)CCCCCCCOC(=O)CCCCC(=O)OCCCCCCCC(C)C`, “inactive”; that for `CC[C@H]1OC(=O)[C@H](C)[C@@H](O[C@H]2C[C@@](C)(OC)[C@@H](O)[C@H](C)O2)[C@H](C)[C@@H](O[C@@H]2O[C@H](C)C[C@H](N(C)C)[C@H]2O)[C@](C)(O)C[C@@H](C)C(=O)[C@H](C)[C@@H](O)[C@]1(C)O`, “inactive”.
As to `CCC(C)(C)C(=O)O[C@H]1C[C@@H](C)C=C2C=C[C@H](C)[C@H](CC[C@@H]3C[C@@H](O)CC(=O)O3)[C@H]21`, the result was inactive.
`On1ccccc1=S`: the AC50 was 24 µM (active).
Take `COCCOCCOCCOC`: the result was inactive.
For `CCCC(=O)OCC`, the outcome was inactive.
On the same count and under the same terms, the result for `C=CC(=C)CCC=C(C)C` reads “inactive”.
Same read-out and setting: the result for `O=C(OC[C@H]1O[C@@H](OC(=O)c2cc(O)c(O)c(OC(=O)c3cc(O)c(O)c(O)c3)c2)[C@H](OC(=O)c2cc(O)c(O)c(OC(=O)c3cc(O)c(O)c(O)c3)c2)[C@@H](OC(=O)c2cc(O)c(O)c(OC(=O)c3cc(O)c(O)c(O)c3)c2)[C@@H]1OC(=O)c1cc(O)c(O)c(OC(=O)c2cc(O)c(O)c(O)c2)c1)c1cc(O)c(O)c(OC(=O)c2cc(O)c(O)c(O)c2)c1` reads “inactive”; that for `CCNc1ccccc1`, “inactive”.
Still for that read-out and setting: the result for `CC1(C)C(=O)N(Br)C(=O)N1Br` reads “inactive”; that for `CC(=O)c1ccc2c(c1)[C@H](NC(=O)c1ccc(F)cc1)[C@@H](O)C(C)(C)O2`, “inactive”.
Turning to `CC(C)CC(C)(O)C#CC(C)(O)CC(C)C` (stereo not given), the result was inactive.
Take `CCCCC(CC)COC(=O)CCCCCCCCC(=O)OCC(CC)CCCC` (stereo not given): the result was inactive.
Still for that read-out and setting: the result for `O=C1OC(=O)C2C3C=CC(C3)C12` (stereo not given) reads “inactive”.
Same read-out and setting: the result for `CCCCCCCCO` reads “inactive”; that for `Nc1ccc(Nc2ccccc2)cc1`, “inactive”; that for `Cc1ccc(O)cc1`, “inactive”.
Still for that read-out and setting: the result for `O=C1CCCCCN1` reads “inactive”.
`COc1ccc(/C=C/S(=O)(=O)NC(=O)c2ccc(C)cc2Cl)cc1`: the result was inactive.
Still for that read-out and setting: the result for `Cc1[nH]cnc1C[C@H]1CCc2c(C)c3ccccc3n2C1=O` reads “inactive”; that for `Cc1c(-c2cccnc2)c2ccccc2n1CCCCC(=O)O`, “inactive”.
As to `CC[C@H](C)C(=O)O[C@H]1C[C@@H](C)C=C2C=C[C@H](C)[C@H](CC[C@@H]3C[C@@H](O)CC(=O)O3)[C@H]21`, the concentration at half-maximal activity (AC50) is 36.8 µM (active).
Regarding `Fc1ccccc1[C@@H](F)COC1CCC(Nc2ncnc3[nH]ncc23)CC1` (stereo not given in full), the outcome was inactive.
Regarding `CCOC(=O)COc1ccc2c(c1)CC(NCC(O)c1cccc(Cl)c1)CC2` (stereo not given), the concentration at half-maximal activity (AC50) is 28.4 µM (active).
Take `NC(=O)NO`: the outcome was inactive.
Same read-out and setting: the result for `CN(C)c1ccc(N=NS(=O)(=O)O)cc1` reads “inactive”.
Take `CCOC(=O)CC(CC(=O)OCC)(OC(C)=O)C(=O)OCC`: the result was inactive.
Regarding `Nc1cccc(N)c1`, the result was inactive.
Take `CC(O)CN(CCN(CC(C)O)CC(C)O)CC(C)O` (stereo not given): the outcome was inactive.
